Measurements as given in the supplement of paper PMC11383364.
± gives the standard deviation of the averaged measurements.

These compounds were tested on SUM149 (assay: percent difference in area under dose-response curve of relative cell number, RPMI vs HPLM; higher = drug relatively more effective in HPLM than RPMI (negative = less effective in HPLM)). Conditions: treatment time: 72 h; dose range: 10-point, 1 nM to 20 µM; media compared: RPMI vs HPLM.
Method: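 SUM149 triple-negative breast cancer cells, 500 cells/well in 384-well plates, were grown in RPMI or human plasma-like medium (HPLM) with 5% dialyzed FBS. They were pin-transferred with an anticancer plus metabolic-inhibitor library in 10-point dose series (20 µM to 1 nM). After 72 h, cells were fixed, stained with bisbenzimide and counted by Acumen plate cytometry. The AUC of relative survival vs dose was computed per medium, and the percent difference in AUC between RPMI and HPLM is reported.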

Structure (SMILES) | percent difference in area under dose-response curve [%]
CC(=O)c1c(O)c(C)c(O)c(Cc2c(O)c3c(c(C(=O)/C=C/c4ccccc4)c2O)OC(C)(C)C=C3)c1O [Rottlerin] | -6.49
NC(=O)c1ccc(N)nc1 [6_Aminonicotinamide] | -3.77
C[S+]([O-])CCCCN=C=S (centres undefined) [Sulforaphane] | -4.37
Cn1c(CCCC(=O)O)nc2cc(N(CCCl)CCCl)ccc21 [Bendamustine_HCL] | -4.52
Cc1sc2c(c1C)C(c1ccc(Cl)cc1)=N[C@@H](CC(N)=O)c1nnc(C)n1-2 | -25.8
CCOc1ccccc1-n1c(C(C)N2CCN(C(=O)COc3ccc(Cl)cc3)CC2)nc2ccccc2c1=O (centres undefined) [Erastin] | -2.91
CC(C)[C@]12O[C@H]1[C@@H]1O[C@]13[C@]1(O[C@H]1C[C@H]1C4=C(CC[C@@]13C)C(=O)OC4)[C@@H]2O [Triptolide] | -67
Cc1cc2c(C(C)C)c(O)c(O)c(C=O)c2c(O)c1-c1c(C)cc2c(C(C)C)c(O)c(O)c(C=O)c2c1O [Gossypol] | -5.85 ± 4.1
CCCCCC[C@H]1C(=O)O[C@H](C)[C@H](NC(=O)c2cccc(NC=O)c2O)C(=O)O[C@@H](C)[C@@H]1OC(=O)CC(C)C [Antimycin_A] | -6.05
O=C(O)CCCc1ccc(N(CCCl)CCCl)cc1 [Chloroambucil] | -5.32
CC1=CC(=O)c2c(O)cccc2C1=O [Plumbagin] | -4.04
c1ccc2c(c1)[I+]c1ccccc1-2 [Diphenyleneiodonium_chloride] | -42
C/C(=C\c1csc(C)n1)[C@@H]1C[C@@H]2O[C@]2(C)CCC[C@H](C)[C@H](O)[C@@H](C)C(=O)C(C)(C)[C@@H](O)CC(=O)O1 [Epothilone_B] | -49.1
[N-]=[N+]=CC(=O)OC[C@H](N)C(=O)O [Azaserine] | -16.2
N#Cc1cn([C@@H]2O[C@H](CO)[C@@H](O)[C@H]2O)c2ncnc(N)c12 [Toyocamycin] | -27.1
O=C1CSC(c2ccccc2Cl)c2cc(Cl)ccc2N1 (centres undefined) | 4.73
C/C(=C\c1csc(C)n1)[C@@H]1C[C@@H]2O[C@@H]2CCC[C@H](C)[C@H](O)[C@@H](C)C(=O)C(C)(C)[C@@H](O)CC(=O)O1 [Epothilone_A] | -32.6
C=C(C)[C@H]1Cc2c(ccc3c2O[C@@H]2COc4cc(OC)c(OC)cc4[C@@H]2C3=O)O1 [Rotenone] | -23
CC(=O)N[C@H]1[C@@H](O[C@@H]2O[C@H](CC(O)[C@H]3O[C@@H](n4ccc(=O)[nH]c4=O)[C@H](O)[C@@H]3O)[C@H](O)[C@H](O)[C@H]2NC(=O)/C=C/CC(C)C)O[C@H](CO)[C@@H](N)[C@@H]1O (some centres undefined) [Tunicamycin] | -6.39
C/C=C(/C)C(=O)O[C@H]1C(C)=C2[C@H]([C@@H]1OC(=O)CCCCCCC)[C@@](C)(OC(C)=O)C[C@H](OC(=O)CCC)[C@@]1(O)[C@H]2OC(=O)[C@@]1(C)O [Thapsigargin] | -31.9
S=C=NCCc1ccccc1 | -5.8
Oc1cc(Cl)ccc1Oc1ccc(Cl)cc1Cl [Triclosan] | 2.04
O=S(=O)(CC1CS1)c1ccc(Oc2ccccc2)cc1 (centres undefined) | 4.58
CC[C@@H]1/C=C/C=C/C[C@H](C)[C@H](O)[C@](C)(O)C(=O)[C@H](C)[C@@H](O)[C@H](C)C(=O)[C@H](C)[C@@H](O)[C@H](C)/C=C/C(=O)O[C@H]2[C@@H](C)[C@@H](CC1)O[C@@]1(CC[C@@H](C)[C@@H](C[C@H](C)O)O1)[C@@H]2C [Oligomycin_A] | -41
